KB-3-1 cytotox: KB-3-1 parental cell cytotoxicity. AID 1347075. hit rate 1.4% among 400,000. KB-3-1 viability, CellTiter-Glo ATP luminescence, 72 h. Potency, µM (doses to about 46.1 µM), most hits filed as cytotoxic; note: % is set by controls: 0 for no effect and ±100 for the full control effect; nearly all actives have a fitted effect of over 60% in size
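Parental KB-3-1 viability, qHTS format: 72 h compound exposure, 37 °C; CellTiter-Glo; media-only wells and DMSO plates as controls; concentration-effect fits on corrected data.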
HT1080-NT tox: kills 2HG-producing HT-1080-NT fibrosarcoma cells; HT-1080-NT fibrosarcoma viability, CellTiter-Glo ATP luminescence, 48 h; Potency, µM (doses to about 46.1 µM), without a hit: at the highest dose activity, negative = less viability, most hits filed as cytotoxic; hit rate 1.6% among 360,000;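 note: NT is the 2HG producing partner of a matched IDH1 knockdown line; 0% = DMSO-treated cells and -100% = media-only wells without cells; nearly all actives have a fitted effect of over 55% in size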
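Luminescent CellTiter-Glo readout after 48 hours of compound exposure at 37 degrees C defined viability of HT-1080-NT cells. Activity was normalized to DMSO wells and cell-free media wells; concentration-response curves were fitted and assigned curve classes.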
KB-V1 MDR tox: KB-V1 MDR subline cytotoxicity | KB-V1 MDR cells viability, CellTiter-Glo, 72 h | Potency, µM (titrated, usually from 46.1 µM), hits mostly cytotoxic | hit rate 3.4% among 400,000 | AID 1347076; note: % is set by controls: 0 for no effect and ±100 for the full control effect; nearly all actives have a fitted effect of over 60% in size
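Luminescent ATP read-out (CellTiter-Glo, 10 min) measures survival of drug-selected KB-V1 MDR cells after 72 h, 37 degrees C compound exposure. Medium: phenol-red-free DMEM, 10% FBS. Values from fitted concentration-response curves.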
HT1080 IDH1KD tx: kills HT-1080 cells with IDH1 knockdown | HT-1080 IDH1 knockdown viability, ATP luminescence, 48 h | Potency, µM (top dose mostly 46.1 µM), for inactives: at the top dose activity, negative = toxicity, usual class: cytotoxic | hit rate 2% among 360,000;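 note: 0% = DMSO wells and -100% = cell-free medium wells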
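After a 2 h attachment period, IDH1KD HT-1080 cells took pin-transferred compound for 48 h at 37 °C; ATP-based luminescence after 10 min room-temperature reagent incubation reported viability.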
SW480 rereplic: DNA re-replication induction in SW480 cells | SW480 DNA re-replication, Hoechst DNA content imaging, 48 h | Potency, µM (titrated, usually from 46.1 µM), for the others: top-dose re-replication activation, most hits filed as activators | hit rate 1.8% among 340,000 | AID 624297; note: % of control where 0% means no effect; nearly all actives have a fitted effect of over 55% in size
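Quantitative HTS format with DMSO vehicle controls; 48 hr drug incubation at 37 C, then 40 min Hoechst staining and scanning imager measurement at 405 nm excitation.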
MCF10A rerep: induces DNA re-replication in MCF 10a normal breast cells; MCF 10A DNA re-replication, Hoechst nuclear intensity, 48 h; Potency, µM (series often up to 46.1 µM), for the others: at the top dose activity, positive = re-replication, actives largely listed as activators; hit rate 2.9% among 350,000; AID 624296; note: % of control where 0% means no effect; nearly all actives have a fitted effect of over 50% in size
An asterisk follows results filed as active; i = inactive; ? = inconclusive; . = no result given. An excerpt weighted towards active compounds, which were near 7.9% of everything screened. Calls come from the whole dose curve; as a rule, active = well fitted curve in the direction sought with a large enough effect; inconclusive = small, poorly fitted or top-dose-only effect, or another doubt; inactive = no such curve, though single readings can be large; an effect the other way counts as inactive or inconclusive. Potency is the fitted concentration of half-maximal effect.

SMILES | KB-3-1 cytotox | HT1080-NT tox | KB-V1 MDR tox | HT1080 IDH1KD tx | SW480 rereplic | MCF10A rerep
COc1cc(NC(=O)COc2cc(O)c3c(c2)OC(C)(C)CC3=O)cc(OC)c1OC | i | -20% | ? | ? | -4% | -10%
CC(C)(C)C1CCC(C(=O)Nc2ccccc2)CC1 (stereo unspecified) | i | 18% | i | 6% | ? | ?
O=C(NCc1cccnc1)C(=O)NCC(c1ccco1)N1CCN(c2ccccc2)CC1 (stereo unspecified) | i | 12% | 9.2µM* | 6% | ? | 4%
Cc1ccccc1-n1cnc2cc(NCc3cccs3)ccc21 | ? | -28% | i | ? | 18µM* | ?
CC1CC(C)CN(S(=O)(=O)c2ccc(C(=O)Nc3sccc3C(N)=O)cc2)C1 (stereo unspecified) | i | -25% | ? | ? | -6% | ?
CCOC(=O)/C(=N\Nc1cccc(C(F)(F)F)c1)N(CCOC)CCOC | i | 9% | 23µM* | -5% | 0% | 8%
C(=NNc1nnn(Cc2ccccc2)n1)c1ccccc1 | ? | 9.2µM* | 16µM* | 18µM* | . | .
COc1ccc(S(=O)(=O)Nc2cc3c(cc2C(C)=O)OCO3)cc1 | 7.3µM* | ? | ? | 18µM* | ? | 18µM*
CCOc1ccc(CCNC(=O)c2ccc(C)c(S(=O)(=O)N3CCOCC3)c2)cc1OCC | ? | -2% | 21µM* | -3% | -5% | 0%
Cc1cc(NC(=O)CN2CCN(S(=O)(=O)c3ccc(Cl)cc3)CC2)no1 | i | 4% | 16µM* | -4% | 2% | -4%
Cc1cc(C)n(CCNC(=O)c2cc(COc3ccc4ncccc4c3)on2)n1 | ? | 1% | i | -9% | -5% | -4%
Cc1ccc(CCNC(=O)NCc2noc3ccccc23)cc1 | i | . | ? | . | . | .
O=C(CN1C2CCC1CC(NC(=O)NC1CCCCC1)C2)NC1CC1 (stereo unspecified) | i | -4% | i | -7% | 4% | 0%
C(=N\Nc1ccc2ccccc2n1)/c1ccc2c(c1)OCCO2 | i | -8% | 18µM* | -8% | ? | 23µM*
CCOc1ccc2[nH]c(=O)c(CN(CCc3ccccc3)C(=O)N3CCCC3)cc2c1 | i | -3% | i | -5% | 2% | -11%
Cc1ccc(S(=O)(=O)N(C)C)cc1NC(=O)COC(=O)CCC(=O)c1ccc(F)cc1 | i | 11% | i | 12% | -2% | -10%
Cc1ccc(S(=O)(=O)CC(=O)NC2CC2)cc1 | i | -1% | i | 8% | -7% | 0%
COc1ccc2c(c1)CCC2=O | i | . | i | . | . | .
CCN(C(=O)COC(=O)CNC(=O)c1ccc2ccccc2c1)C1CCS(=O)(=O)C1 (stereo unspecified) | i | -6% | i | -1% | -35% | 5.8µM*
COc1ccc(Br)cc1/C=N/n1c(C)nc2ccccc2c1=O | i | -2% | i | -2% | -4% | 9%
COc1ccc(Cn2nnnc2C(c2ccccn2)N2CCN(c3cc(Cl)ccc3C)CC2)cc1 (stereo unspecified) | ? | -21% | 13µM* | -19% | ? | 2%
COc1ccc(CNc2cc(C)nc3ccc(OC)cc23)cc1 | i | ? | ? | 15µM* | ? | ?
Cc1cc(C)c(C(=O)/C=C/c2ccc(C(C)C)cc2)c(=O)[nH]1 | i | -21% | 16µM* | 16µM* | ? | 13µM*
CS(=O)(=O)c1sc2nc(-c3cccs3)cc(-c3ccccc3)c2c1N | i | -1% | i | -12% | ? | 18µM*
CC(C)N=C(NS(=O)(=O)c1cccs1)c1ccccc1 | i | -7% | i | 16% | -16% | 5%
CCOc1cccc2sc(NC(=O)CCS(=O)(=O)c3ccccc3)nc12 | ? | -4% | ? | ? | 21µM* | 21µM*
CCn1c(O)c(N=NC(=O)CNC(=O)c2ccco2)c2ccccc21 | ? | -29% | i | -14% | -7% | 2%

Source: PubChem BioAssay
